{"source": "PubChem BioAssay (Tox21)", "note": "Records with an inconclusive call do not appear. Active and inactive are the calls of the source. The call rests on the fitted dose curve; in most records, active means well fitted cell-killing curve with a large enough effect in the repeat runs; inconclusive means weak or mixed curves, or effect the other way; inactive means flat fitted curve, though single readings scatter. Further: nearly all actives have a fitted effect of over 50% in size. On the % scale 0 is the no-effect control and ±100 the full control effect.", "data": [{"test": "qHTS assay to identify small molecule HDAC inhibitors - cell viability counter screen (AID 1259365)", "conditions": "HCT-116 viability, CellTiter-Glo ATP luminescence, 2 h; series mostly up to 92.4 µM; activity change, negative = cytotoxicity: at the top concentration", "in_short": "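Measured quantity is CellTiter-Glo luminescence from wild-type HCT-116 cells after compound incubation of 2hr at 37C, 5% CO2; reagent developed 30min at room temperature.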", "values": [{"compound": "O=C(/C=C/c1ccccc1)NCCO", "activity change, negative = cytotoxicity": "-4.52% [at 42.5 µM] (inactive)"}, {"compound": "CCC(C)(CCC(C)C)C(=O)[O-].CCC(C)(CCC(C)C)C(=O)[O-].[Zn+2]", "note": "(stereo unspecified)", "activity change, negative = cytotoxicity": "4.99% (inactive)"}, {"compound": "CCc1nccnc1C", "activity change, negative = cytotoxicity": "-0.202% (inactive)"}, {"compound": "C=CCOc1c(Br)cc(C(C)(C)c2cc(Br)c(OCC=C)c(Br)c2)cc1Br", "activity change, negative = cytotoxicity": "-3.09% [at 42.5 µM] (inactive)"}, {"compound": "SCCSCCS", "activity change, negative = cytotoxicity": "-0.539% (inactive)"}, {"compound": "CN(C)CCCNCCC#N", "activity change, negative = cytotoxicity": "3.79% (inactive)"}, {"compound": "FC(F)(F)/C(=N\\OCC1OCCO1)c1ccc(Cl)cc1", "activity change, negative = cytotoxicity": "-10.8% (inactive)"}, {"compound": "FC(F)(F)c1ccc(Cl)cc1Cl", "activity change, negative = cytotoxicity": "3.02% (inactive)"}, {"compound": "Cc1ccccc1OCC1CO1", "note": "(stereo unspecified)", "activity change, negative = cytotoxicity": "-0.918% (inactive)"}, {"compound": "C[C@H](CCC(=O)O)[C@H]1CC[C@H]2[C@@H]3[C@H](O)C[C@@H]4C[C@H](O)CC[C@]4(C)[C@H]3C[C@H](O)[C@]12C", "activity change, negative = cytotoxicity": "0.19% [at 42.5 µM] (inactive)"}, {"compound": "CCCCCCCC[Si](OCC)(OCC)OCC", "activity change, negative = cytotoxicity": "-0.367% (inactive)"}, {"compound": "CC(C)COC(=O)CC(C(=O)OCC(C)C)S(=O)(=O)O", "note": "(stereo unspecified)", "activity change, negative = cytotoxicity": "1.39% (inactive)"}, {"compound": "Cc1ncc([N+](=O)[O-])n1CC(O)CCl", "note": "(stereo unspecified)", "activity change, negative = cytotoxicity": "-1% [at 42.5 µM] (inactive)"}, {"compound": "CO[Si](CCCCl)(OC)OC", "activity change, negative = cytotoxicity": "-2.29% (inactive)"}]}, {"test": "qHTS assay to identify small molecule agonists of the sonic hedgehog signaling (Shh) pathway - cell viability counter screen (AID 1259366); further: potency means the concentration at half of the fitted maximal effect", "conditions": "NIH/3T3 Gli1-Luc viability, CellTiter-Fluor, 24 h; series mostly up to 92.4 µM; viability change, negative = cytotoxic: at the top concentration", "in_short": "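In quantitative high-throughput format, 3T3 Gli1-Luc cells were exposed to compounds for 24hr and multiplexed for viability using CellTiter-Fluor, incubated 1hr at 37C before the fluorescence read.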", "values": [{"compound": "CCCCCCCCCCCCCCCC(=O)NCCO", "viability change, negative = cytotoxic": "9.16% [at 42.5 µM] (inactive)"}, {"compound": "C=COCCOCCOC=C", "viability change, negative = cytotoxic": "-0.651% (inactive)"}, {"compound": "C=C(C)[C@@H]1CC[C@@H](C)C[C@@H]1O", "viability change, negative = cytotoxic": "1.18% (inactive)"}, {"compound": "O=C(O)CCNC(=O)c1ccccc1", "viability change, negative = cytotoxic": "4.62% [at 42.5 µM] (inactive)"}, {"compound": "CCOC(=O)C(=O)c1csc(NC=O)n1", "viability change, negative = cytotoxic": "-3.81% [at 42.5 µM] (inactive)"}, {"compound": "CCC(CO)CO", "viability change, negative = cytotoxic": "-5.45% (inactive)"}, {"compound": "Nc1nc(=O)n([C@@H]2O[C@H](CO)[C@@H](O)[C@@H]2F)cc1I", "viability change, negative = cytotoxic": "6.37% [at 42.5 µM] (inactive)"}, {"compound": "COc1ccc(N=Nc2cc(C)c(N=Nc3ccc(S(=O)(=O)O)cc3)cc2OC)cc1", "Potency": "54.5 µM (active)"}, {"compound": "OC(CCN1CCCCC1)(c1ccccc1)c1ccccc1", "viability change, negative = cytotoxic": "-25.6% [at 42.5 µM] (inactive)"}, {"compound": "Cc1nc(C)nc(N2C[C@@H](C)N(c3ccnc([C@@H](C)O)n3)[C@@H](C)C2)n1", "viability change, negative = cytotoxic": "10.3% [at 42.5 µM] (inactive)"}, {"compound": "COc1ccc(NS(=O)(=O)c2ccc(N)cc2)nn1", "viability change, negative = cytotoxic": "4.76% [at 42.5 µM] (inactive)"}, {"compound": "O=C(CN1CCN(Cc2ccc3c(c2)OCO3)CC1)N1c2ccccc2Sc2ccccc21", "viability change, negative = cytotoxic": "-13.4% [at 42.5 µM] (inactive)"}, {"compound": "NS(=O)(=O)c1ccc(Cl)c(S(N)(=O)=O)c1", "viability change, negative = cytotoxic": "-4.81% [at 42.5 µM] (inactive)"}, {"compound": "C1=C\\CC/C=C\\CC/1", "viability change, negative = cytotoxic": "1.2% (inactive)"}, {"compound": "CCCCCC1CCCC(=O)O1", "note": "(stereo unspecified)", "viability change, negative = cytotoxic": "4.6% (inactive)"}, {"compound": "C=C(C)C(=O)OC1CC(C)CC(C)(C)C1", "note": "(stereo unspecified)", "viability change, negative = cytotoxic": "7.15% (inactive)"}, {"compound": "C=C[C@@H](C)CCC=C(C)C", "viability change, negative = cytotoxic": "2.58% (inactive)"}, {"compound": "CCN(CC)C(=O)C1CN2CCc3cc(OC)c(OC)cc3C2CC1OC(C)=O", "note": "(stereo unspecified)", "viability change, negative = cytotoxic": "-0.608% [at 42.5 µM] (inactive)"}, {"compound": "O=C(Oc1ccccc1C(=O)O)c1ccccc1O", "viability change, negative = cytotoxic": "-1.3% [at 42.5 µM] (inactive)"}, {"compound": "NC(=O)NNC(N)=O", "viability change, negative = cytotoxic": "-3.78% (inactive)"}, {"compound": "C=CCCCCCCCCCCC", "viability change, negative = cytotoxic": "3.1% [at 8.39 µM] (inactive)"}, {"compound": "CCCCC(C)C(=O)O", "note": "(stereo unspecified)", "viability change, negative = cytotoxic": "4.84% (inactive)"}, {"compound": "CCCCCCCCCCCCCCCCCCN(C)C", "viability change, negative = cytotoxic": "-2.59% [at 42.5 µM] (inactive)"}, {"compound": "COc1cc2c3cc1Oc1cc(ccc1O)C[C@@H]1c4c(cc(OC)c(O)c4Oc4ccc(cc4)C[C@@H]3N(C)CC2)CC[N+]1(C)C", "viability change, negative = cytotoxic": "1.08% [at 42.5 µM] (inactive)"}, {"compound": "O=C(/C=C/c1ccccc1)NCCO", "viability change, negative = cytotoxic": "9.9% [at 42.5 µM] (inactive)"}, {"compound": "CCc1nccnc1C", "viability change, negative = cytotoxic": "2.74% (inactive)"}, {"compound": "C=CCOc1c(Br)cc(C(C)(C)c2cc(Br)c(OCC=C)c(Br)c2)cc1Br", "viability change, negative = cytotoxic": "7.36% [at 42.5 µM] (inactive)"}, {"compound": "SCCSCCS", "viability change, negative = cytotoxic": "-4.23% (inactive)"}, {"compound": "CN(C)CCCNCCC#N", "viability change, negative = cytotoxic": "4.33% (inactive)"}, {"compound": "FC(F)(F)/C(=N\\OCC1OCCO1)c1ccc(Cl)cc1", "viability change, negative = cytotoxic": "-0.806% (inactive)"}, {"compound": "FC(F)(F)c1ccc(Cl)cc1Cl", "viability change, negative = cytotoxic": "0.747% (inactive)"}, {"compound": "Cc1ccccc1OCC1CO1", "note": "(stereo unspecified)", "viability change, negative = cytotoxic": "-2.51% (inactive)"}, {"compound": "C[C@H](CCC(=O)O)[C@H]1CC[C@H]2[C@@H]3[C@H](O)C[C@@H]4C[C@H](O)CC[C@]4(C)[C@H]3C[C@H](O)[C@]12C", "viability change, negative = cytotoxic": "-0.611% [at 42.5 µM] (inactive)"}, {"compound": "CCCCCCCC[Si](OCC)(OCC)OCC", "viability change, negative = cytotoxic": "0.0267% (inactive)"}, {"compound": "CC(C)COC(=O)CC(C(=O)OCC(C)C)S(=O)(=O)O", "note": "(stereo unspecified)", "viability change, negative = cytotoxic": "0.336% (inactive)"}, {"compound": "Cc1ncc([N+](=O)[O-])n1CC(O)CCl", "note": "(stereo unspecified)", "viability change, negative = cytotoxic": "1.62% [at 42.5 µM] (inactive)"}, {"compound": "CO[Si](CCCCl)(OC)OC", "viability change, negative = cytotoxic": "3.34% (inactive)"}]}]}
